Several values for one entry are separate records, joined by “and”; a condition that tells them apart may be missing. Equal entries are not always repeated. Out of some 5,500 compounds screened, about 2,000 (36%) were called active. Inconclusive results (about 18%) are left out. Cut-off read from the data, not from the text of the source: active = normalized growth mostly below about 0.91 (no sharp cut-off); inconclusive = no clear call, values can overlap the other calls; inactive = mostly above about 0.92. The list shows a part of the results.
Assay: chemical genetic growth profiling, strain panel (AID 1159580);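 note: tested at 20 µM; growth read once vehicle control cultures reached saturation at 30 °C; 1 = growth at the plate median or of vehicle wells; lower values mean less growth of the strain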
Settings: S. cerevisiae deletion strains, growth OD

Measured: normalized growth

CC(COc1ccccc1)N(CCCl)Cc1ccccc1 (stereo not given)
inactive: locus YAL013W, strain DEP1, active compounds read low 1.01 | locus YAL021C, strain ccr4, active compounds read low 0.96 | locus YAL026C, strain drs2, active compounds read low 0.936 | locus YAL030W, strain snc1, active compounds read low 0.974 | locus YAL040C, strain CLN3, active compounds read low 1.09 | locus YBL061C, strain skt5, active compounds read low 0.978 | locus YBR009C, strain hhf1, active compounds read low 0.99 | locus YBR021W, strain FUR4, active compounds read low 1.02 | locus YBR023C, strain chs3, active compounds read low 0.97 | locus YBR171W, strain sec66, active compounds read low 0.984 | locus YBR229C, strain ROT2, active compounds read low 1 | locus YBR231C, strain swc5, active compounds read low 1.01 | locus YBR279W, strain paf1, active compounds read low 0.961 | locus YCL016C, strain dcc1, active compounds read low 0.947 | locus YCL029C, strain bik1, active compounds read low 1.03 | locus YCL061C, strain MRC1 (second series), active compounds read low 0.956 | locus YCL061C, strain MRC1, active compounds read low 0.964 | locus YCL069W, strain vba3, active compounds read low 0.995 | locus YCR088W, strain abp1, active compounds read low 0.986 | locus YDL005C, strain med2, active compounds read low 0.972 | locus YDL035C, strain GPR1, active compounds read low 0.997 | locus YDL040C, strain nat1, active compounds read low 0.983 | locus YDL074C, strain BRE1, active compounds read low 1.02 | locus YDL101C, strain DUN1, active compounds read low 1.01 | locus YDL134C, strain PPH21, active compounds read low 1.01 | locus YDL185W, strain tfp1, active compounds read low 1.01 | locus YDL192W, strain arf1, active compounds read low 1.01 | locus YDR001C, strain nth1, active compounds read low 0.985 | locus YDR069C, strain doa4, active compounds read low 0.965 | locus YDR101C, strain arx1, active compounds read low 1.01 | locus YDR137W, strain rgp1, active compounds read low 0.853 | locus YDR150W, strain NUM1, active compounds read low 1.01 and 0.963 | locus YDR159W, strain sac3, active compounds read low 0.978 | locus YDR162C, strain NBP2, active compounds read low 0.998 | locus YDR195W, strain ref2 1.03 | locus YDR297W, strain sur2, active compounds read low 0.995 | locus YDR318W, strain mcm21, active compounds read low 1.01 | locus YDR334W, strain swr1, active compounds read low 0.969 | locus YDR335W, strain msn5, active compounds read low 0.974 | locus YDR363W, strain ESC2, active compounds read low 0.905 | locus YDR388W, active compounds read low 1.02 | locus YDR392W, strain spt3, active compounds read low 0.742 | locus YDR502C, strain sam2, active compounds read low 0.999 | locus YEL003W, strain gim4, active compounds read low 0.991 | locus YEL037C, strain rad23, active compounds read low 0.978 | locus YEL061C, strain CIN8 (second series), active compounds read low 0.971 | locus YEL061C, strain CIN8, active compounds read low 1.01 | locus YER002W, strain NOP16, active compounds read low 1.02 | locus YER015W, strain faa2, active compounds read low 0.993 | locus YER016W, strain bim1, active compounds read low 0.983 | locus YER110C, active compounds read low 1.01 | locus YER111C, strain swi4, active compounds read low 0.995 | locus YER155C, strain BEM2 (second series), active compounds read low 0.994 | locus YER155C, strain BEM2, active compounds read low 1.01 | locus YER167W, strain BCK2, active compounds read low 0.991 | locus YFR010W, strain ubp6, active compounds read low 0.986 | locus YGL078C, strain dbp3, active compounds read low 1.01 | locus YGL086W, strain mad1, active compounds read low 0.986 | locus YGL167C, strain pmr1, active compounds read low 1 | locus YGL173C, strain kem1, active compounds read low 1.01 | locus YGL227W, strain vid30, active compounds read low 0.973 | locus YGL240W, strain doc1, active compounds read low 1 | locus YGL248W, strain PDE1, active compounds read low 1.01 | locus YGL253W, strain hxk2, active compounds read low 0.921 | locus YGR078C, strain PAC10, active compounds read low 1.01 | locus YGR135W, strain pre9, active compounds read low 1.01 | locus YGR229C, strain SMI1, active compounds read low 0.999 | locus YGR252W, strain gcn5, active compounds read low 0.957 | locus YHR013C, strain ard1, active compounds read low 0.924 | locus YHR027C, strain rpn1, active compounds read low 0.991 | locus YHR030C, strain SLT2, active compounds read low 1.01 and 0.986 | locus YHR079C, strain IRE1 (second series), active compounds read low 1.02 | locus YHR079C, strain IRE1, active compounds read low 0.964 | locus YHR094C, strain hxt1, active compounds read low 1.02 | locus YHR129C, strain ARP1, active compounds read low 1.01 | locus YHR142W, strain chs7, active compounds read low 0.938 | locus YHR200W, strain rpn10, active compounds read low 1.01 | locus YIL066C, strain RNR3, active compounds read low 1.01 | locus YIL073C, strain SPO22, active compounds read low 1.05 | locus YIL125W, strain kgd1, active compounds read low 1.01 | locus YIR030C, strain dcg1, active compounds read low 1.02 | locus YJL092W, strain hpr5, active compounds read low 0.963 | locus YJL095W, strain BCK1 (second series), active compounds read low 0.958 | locus YJL095W, strain BCK1, active compounds read low 1 and 0.997 | locus YJL115W, strain asf1, active compounds read low 0.947 | locus YJL129C, strain trk1, active compounds read low 0.956 | locus YJL134W, strain LCB3, active compounds read low 1 | locus YJL154C, strain vps35, active compounds read low 0.982 | locus YJL164C, strain tpk1, active compounds read low 0.961 | locus YJL166W, strain qcr8, active compounds read low 0.974 | locus YJL168C, strain set2, active compounds read low 1.01 | locus YJL187C, strain SWE1 (second series), active compounds read low 1.03 | locus YJR043C, strain POL32, active compounds read low 1.02 | locus YJR066W, strain TOR1, active compounds read low 0.925
active: locus YCL011C, strain gbp2, active compounds read low 0.895

Reference: PubChem BioAssay AID1159580 (chemical genetic matrix, 2015)
